According to PubChem BioAssay (EPA / NIEHS):
Values joined by “and” are separate entries in the source; they are usually repeats but may differ in a detail not shown here. Equal entries are not always repeated. The source holds several records for some structures; these can differ, active in one and inactive in another. Active and inactive are the calls of the source. The calls were made as follows: active = hit-call score of the fitted dose curve at least 0.9, where 1 is the maximum; inactive = score below 0.9.

Test: ATG_TGFb_CIS: Attagene CIS-FACTORIAL HepG2 Assay for human Transforming Growth Factor (TGF) (AID 2282967)
Details: HepG2 Attagene CIS TGFb reporter, mRNA transcription; actives raise or lower the signal
Method: ATG_CIS is a cell-based, multiplexed-readout assay that uses HepG2, a human liver cell line, with measurements taken at 24 hours after chemical dosing in a 24-well plate.ATG_TGFb_CIS is one of 52 assay component(s) measured or calculated from the ATG_CIS assay. It is designed to make measurements of mRNA induction, a form of inducible reporter, as detected with fluorescence intensity signals by Reverse transcription polymerase chain reaction (RT-PCR) and Capillary electrophoresis technology.Data from the assay component ATG_TGFb_CIS was analyzed into 1 assay endpoint. This assay endpoint, ATG_TGFb_CIS, was analyzed with bidirectional fitting relative to DMSO as the negative control and baseline of activity. Using a type of inducible reporter, measures of mRNA for gain or loss-of-signal activity can be used to understand the reporter gene at the transcription factor-level as they relate to the gene TGFB1. Furthermore, this assay endpoint can be referred to as a primary readout, because this assay has produced multiple assay endpoints where this one serves a reporter gene function. To generalize the intended target to other relatable targets, this assay endpoint is annotated to the growth factor intended target family, where the subfamily is transforming growth factor beta.
Human liver HepG2 cells are transiently transfected with multiple reporter transcription units (MRTUs) in 6-well plates using FuGene 6 reagent (Roche; 3 ml FuGene/1 mg DNA). The MRTU constructs are regulated by a cis-regulating element (promoter). […] A major difference between the CIS and TRANS system is that in CIS activities of endogenous TFs are measured, whereas the TRANS assay evaluates changes in activities of exogenous, chimeric NR-Gal4 proteins. […] At the end of 24 hour incubation, total RNA was isolated using TriZol reagent (Invitrogen). The isolated RNA is then reverse-transcribed using oligo(dT) primer and Mo-MLV reverse transcriptase (Invitrogen) with DNAse I (Ambion) treatment for 30 min. The one-tenth of the produced cDNA was amplified by PCR using Taq DNA polymerase (Invitrogen) and two reporter sequence-specific primers. The PCR products were fluorescently labeled by primer extension with 6-arboxyfluorescein (6-FAM) 5'-labeled reporter sequence-specific primer (2 min at 95 C, 20 s at 68 C and 10 min at 72 C) and these products were digested with 5U of HpaI (New England Biolabs) for 2h at 37 C. The fragments were purified using Qiaquick PCR columns (Qiagen), analyzed on an ABI 3130xL genetic analyzer (Applied Biosystems) with peak positions identified by using a set of X-rhodamine (ROX)-labeled MapMarker1000 molecular weight standards (BioVentures). The raw capillary electrophoresis data was processed using Attagraph software (Attagene).

Row | SMILES | outcome | AC50
1 | Clc1ccc(Nc2nnc(Cc3ccncc3)c3ccccc23)cc1 | inactive | –
2 | FCOC(C(F)(F)F)C(F)(F)F | inactive | –
3 | CC(C)c1c(C(=O)Nc2ccccc2)c(-c2ccccc2)c(-c2ccc(F)cc2)n1CC[C@@H](O)C[C@@H](O)CC(=O)O | inactive | –
4 | c1cc2cccc3c4cccc5cccc(c(c1)c23)c54 | inactive | –
5 | CCCCCCCCCCCCOC(=O)c1cc(O)c(O)c(O)c1 | inactive | –
6 | COc1cccc(O)c1 | inactive | –
7 | CN(CCO)S(=O)(=O)C(F)(F)C(F)(F)C(F)(F)C(F)(F)C(F)(F)C(F)(F)C(F)(F)C(F)(F)F | inactive | –
8 | CC1CNCC(C)O1 (stereo not given) | inactive | –
9 | CC(C)(C)c1ccc(O)c(O)c1 | inactive | 100 µM (active) and 46.6 µM (active) and 42.3 µM (active)
10 | COC(=O)C(F)(F)C(F)(F)C(F)(F)C(F)(F)C(F)(F)F | inactive | –
11 | C=COC(=O)C(C)(C)CCCCCC | inactive | –
12 | Cc1ccc(N=Nc2c(O)ccc3ccccc23)c(C)c1 | inactive | –
13 | CC(C)(C)c1ccc(CCC=O)cc1 | inactive | –
14 | CCCCCCCCC(C)=O | inactive | –
15 | Nc1ccn([C@@H]2O[C@H](CO)[C@@H](O)C2O)c(=O)n1 (stereo not given in full) | inactive | –
16 | CCC(C)c1nccnc1OC (stereo not given) | inactive | –
17 | O=C(O)c1cccc(C(=O)O)n1 | inactive | –
18 | COc1ccc(C#N)cc1 | inactive | –
19 | COc1cc(OC)nc(NC(=O)NS(=O)(=O)Nc2ccccc2C(=O)N(C)C)n1 | inactive | –
20 | CCCCCCCCCCCC[N+](C)(C)CCCCCCCCCCCC | inactive | –

Row | SMILES | outcome | AC50
21 | NNc1nc(-c2ccc([N+](=O)[O-])cc2)cs1 | inactive | –
22 | NS(=O)(=O)O | inactive | –
23 | COC(O)c1ccccc1 (stereo not given) | inactive | –
24 | CC1=NN(c2ccccc2)C(=O)C1 | inactive | –
25 | Oc1c(Cl)ccc(Cl)c1Cl | inactive | –
26 | O=C(c1ccccc1)c1ccccc1 | inactive | –
27 | FC(F)(F)C1(F)C(F)(F)C(F)(F)C(F)(F)C(F)(C(F)(F)F)C1(F)F (stereo not given) | inactive | –
28 | FC1(F)C=CC(F)(F)C1(F)F | inactive | –
29 | O=C(C=C(O)C(F)(F)F)C(F)(F)F | inactive | –
30 | Cc1cc(C(=C2C=CC(=Nc3ccc(S(=O)(=O)O)cc3)C=C2)c2ccc(Nc3ccc(S(=O)(=O)O)cc3)cc2)cc(S(=O)(=O)O)c1N | inactive | –
31 | CCCCCCOC(=O)c1ccc(O)cc1 | – | 50.8 µM (active)
32 | CCC(=O)C=Cc1ccc(OC)cc1 | inactive | –
33 | CCCCCCCCCCCC(=O)O | inactive | –
34 | CC(C)(C)C1CCCCC1O (stereo not given) | inactive | –
35 | CCC(=O)O | inactive | –
36 | Cc1ccccc1OCC(=O)O | inactive | –
37 | Cc1cc(C(C)(C)C)c(O)c(C(C)(C)C)c1 | inactive | –
38 | CC[N+](CC)(CC)Cc1ccccc1 | inactive | –
39 | O=C(Nc1cccc([N+](=O)[O-])c1)c1cc2ccccc2cc1O | – | 48.1 µM (active)
